Measurements: PubChem BioAssay (NCATS)
Where “and” joins values, the source holds several entries; their conditions need not be identical. Identical values can stand only once. Results filed as inconclusive are left out. Entries that show only a call come without a potency. Calls of active or inactive are those of the source. Unless noted, calls come from the whole dose curve; as a rule, active = well fitted curve in the direction sought with a large enough effect; inconclusive = small, poorly fitted or top-dose-only effect, or another doubt; inactive = no such curve, though single readings can be large; an effect the other way counts as inactive or inconclusive.

Columns and labels:
[1] = A High-Content qHTS Against Drug Library for the Identification of Small Molecules that Inhibit DYT1 Early Onset Primary Dystonia-Associated Cell Pathology (AID 1645839; calls by dose curve; note: series mostly up to about 46 µM)
Outline: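 Flp-In T-REx 293 cells with tetracycline-inducible EGFP-delE hTOR1A (WT EGFP-hTOR1A as reference), 800 cells/well; compound added with tetracycline, 48 h at 37 C. Fixed, permeabilized cells imaged; %pathology (punctate TorsinA) primary, cell count counterscreen.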

[2] = molecular target: Cytochrome P450 2D6 (Homo sapiens) (UniProt P10635); experiment: Cytochrome P450 family 2 subfamily D member 6 (CYP2D6) small molecule antagonists: luciferase biochemical (cell-free) qHTS assay (AID 1645840; active = well fitted curve in the direction sought with a large enough effect in the repeat runs; an effect the other way counts as inactive or inconclusive; note: nearly all actives have a fitted effect of over 55% in size; note: potency is the fitted concentration of half-maximal effect)
Sequence of Cytochrome P450 2D6 (Homo sapiens) (P10635 whole entry, looked up): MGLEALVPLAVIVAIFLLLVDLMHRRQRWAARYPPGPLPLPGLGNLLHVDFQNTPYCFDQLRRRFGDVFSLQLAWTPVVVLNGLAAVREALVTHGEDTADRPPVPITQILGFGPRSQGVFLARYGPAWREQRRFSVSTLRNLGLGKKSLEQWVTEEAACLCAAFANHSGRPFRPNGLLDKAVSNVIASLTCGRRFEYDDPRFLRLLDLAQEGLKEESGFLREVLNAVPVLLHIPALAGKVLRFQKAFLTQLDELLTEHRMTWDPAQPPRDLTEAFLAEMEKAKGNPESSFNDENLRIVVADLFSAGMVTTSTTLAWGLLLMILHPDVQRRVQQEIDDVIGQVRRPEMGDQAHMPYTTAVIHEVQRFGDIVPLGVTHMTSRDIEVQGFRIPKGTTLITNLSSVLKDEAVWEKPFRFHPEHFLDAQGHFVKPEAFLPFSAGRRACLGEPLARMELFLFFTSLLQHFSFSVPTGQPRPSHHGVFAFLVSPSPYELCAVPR
Outline: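 P450-Glo luminescent screen: recombinant CYP2D6 enzyme–proluciferin substrate mix preincubated with compound 10 min at room temperature, then NADPH regeneration added for 1 h at room temperature. Detection reagent added for 20 min; luciferin light read as relative luminescence units.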

[3] = molecular target: Cytochrome P450 2C9 (Homo sapiens) (UniProt P11712); experiment: Cytochrome P450 family 2 subfamily C member 9 (CYP2C9) small molecule antagonists: luciferase biochemical (cell-free) qHTS assay (AID 1645842; active = well fitted curve in the direction sought with a large enough effect in the repeat runs; an effect the other way counts as inactive or inconclusive; note: nearly all actives have a fitted effect of over 55% in size; note: potency is the fitted concentration of half-maximal effect)
Sequence of Cytochrome P450 2C9 (Homo sapiens) (P11712 whole entry, looked up): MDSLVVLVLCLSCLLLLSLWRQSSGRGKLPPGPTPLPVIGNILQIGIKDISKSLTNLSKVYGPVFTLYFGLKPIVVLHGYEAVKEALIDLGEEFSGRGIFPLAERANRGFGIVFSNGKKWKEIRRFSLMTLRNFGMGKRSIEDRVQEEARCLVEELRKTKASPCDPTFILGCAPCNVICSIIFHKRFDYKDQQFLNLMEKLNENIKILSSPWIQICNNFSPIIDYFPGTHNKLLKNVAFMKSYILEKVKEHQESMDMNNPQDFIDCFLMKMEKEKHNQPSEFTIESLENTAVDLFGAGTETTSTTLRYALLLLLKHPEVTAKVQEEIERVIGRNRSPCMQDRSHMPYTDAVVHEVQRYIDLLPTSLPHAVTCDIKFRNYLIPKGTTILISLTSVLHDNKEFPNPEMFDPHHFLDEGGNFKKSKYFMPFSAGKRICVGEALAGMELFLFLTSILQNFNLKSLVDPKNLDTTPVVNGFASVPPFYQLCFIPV
Outline: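 Luminescence, after 20 min with luciferin detection reagent, reflected CYP2C9 turnover during a 1 h NADPH-driven reaction at 37C. Enzyme-substrate mix contained 0.4% bovine serum albumin and was preincubated with compound 10 min at room temperature.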

[4] = Primary qHTS for inhibitors of nuclear receptor binding SET domain protein 2 (NSD2) in an isogenic RCH-ACV NSD2 p.E1099K mutant (9B) (AID 1645876); note: nearly all actives have a fitted effect of over 70% in size; note: potency is the fitted concentration of half-maximal effect
[5] = Primary qHTS for inhibitors of nuclear receptor binding SET domain protein 2 (NSD2) in an RCH-ACV wild type WT cells (2C) (AID 1645877); note: nearly all actives have a fitted effect of over 70% in size; note: potency is the fitted concentration of half-maximal effect
[6] = NCATS anti-infectives library activity on HEK293 viability as a counter-qHTS vs the C. elegans viability qHTS (AID 1745854);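 note: HEK293 cells exposed to compounds for 24 hr before the viability read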
Outline: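 Cytotoxicity in human HEK293 cells is measured by ATP-dependent CellTiter-Glo luminescence following a 24 hr incubation with titrated library compounds at 37C. Top final concentration is 41.7 uM.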

[7] = molecular target: Glutathione peroxidase 1 (Homo sapiens) (UniProt P07203); experiment: Primary qHTS Assay for Inhibitors of Recombinant Selenoprotein Glutathione Peroxidase 1 (GPX1) (AID 1845191); note: nearly all actives have a fitted effect of over 65% in size; note: potency is the fitted concentration of half-maximal effect
Sequence of Glutathione peroxidase 1 (Homo sapiens) (P07203 whole entry, looked up): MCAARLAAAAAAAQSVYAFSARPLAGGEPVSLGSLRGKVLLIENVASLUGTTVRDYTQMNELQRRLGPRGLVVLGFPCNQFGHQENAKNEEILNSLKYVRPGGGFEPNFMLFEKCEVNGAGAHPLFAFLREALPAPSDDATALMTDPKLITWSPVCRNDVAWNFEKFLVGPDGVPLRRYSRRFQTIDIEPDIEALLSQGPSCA
Outline: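 GR-coupled assay: compounds preincubated 30 min at room temperature with GPX1, then reaction started with CHP; final 10 nM GPX1, 1 mM GSH, 0.5 mM CHP, 0.5 mM NADPH, 100 nM GR, 0.01% BSA, pH 7.5 Tris buffer. NADPH fluorescence (340/450 nm) read at 0 and 15 min.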

Structure (SMILES)	Potency [1]	Potency [2]	Potency [3]	Potency [4]	Potency [5]	outcome [6]	Potency [7]
NS(=O)(=O)c1cc(-c2nn[nH]n2)c(NCc2cccs2)cc1Cl	inactive	inactive	10.7 µM (active) and 19.5 µM (active)	inactive	inactive	–	–
Nc1c2c(nc3c1CCC3)CCCC2	inactive	12.3 µM (active)	inactive	inactive	inactive	–	–
COc1ccc(C(=O)N2CCN(CC(=O)N3CCOCC3)CC2)cc1	inactive	inactive	inactive	inactive	inactive	–	–
O=C(O)[C@@H]1[C@H]2C[C@H]3c4[nH]c5ccccc5c4CCN3C[C@@H]2CC[C@@H]1O	inactive	0.977 µM (active)	inactive	inactive	inactive	–	–
Cc1ccc(S(=O)(=O)NC(=O)NC2CCCCCCC2)cc1	inactive	inactive	17.4 µM (active)	inactive	inactive	–	–
CC(=O)Oc1cccc(C)c1	inactive	inactive	inactive	inactive	inactive	–	–
O=C(c1ccccc1)C(O)c1ccccc1 (stereo not given)	inactive	inactive	inactive	inactive	inactive	–	–
O=C1CC[C@@H](C(=O)O)N1	inactive	inactive	inactive	inactive	inactive	–	–
CC(C)CCOC(=O)c1ccc(N(C)C)cc1	inactive	inactive	6.92 µM (active)	inactive	inactive	–	–
O=C(O)c1ccc(OCCCOc2ccc(C(=O)O)cc2)cc1	inactive	12.3 µM (active)	inactive	inactive	inactive	–	–
O=C1c2ccccc2S(=O)(=O)N1CCCCN1CCN(c2ncccn2)CC1	inactive	0.871 µM (active)	11 µM (active)	inactive	inactive	–	–
CCCCCC(C)N (stereo not given)	inactive	inactive	inactive	inactive	inactive	–	–
Cn1c([N+](=O)[O-])cnc1COC(N)=O	inactive	inactive	inactive	inactive	inactive	–	–
NS(=O)(=O)c1ccc(NC(=O)CCC(=O)O)cc1	inactive	inactive	inactive	inactive	inactive	–	–
CCOc1cc(NC(C)=O)ccc1C(=O)OC	inactive	inactive	inactive	inactive	inactive	–	–
NC(=O)N[C@@H](CCC(=O)O)C(=O)O	inactive	inactive	inactive	inactive	inactive	–	–
O=C(Cn1ccnc1[N+](=O)[O-])NCCO	inactive	inactive	inactive	inactive	inactive	–	–
CN1C[C@@H]2C[C@H]1CN2c1cc2c(cc1F)c(=O)c(C(=O)O)cn2C1CC1	inactive	inactive	inactive	inactive	inactive	–	–

Structure (SMILES)	Potency [1]	Potency [2]	Potency [3]	Potency [4]	Potency [5]	outcome [6]	Potency [7]
COc1cc(O)cc(O)c1	inactive	inactive	inactive	inactive	inactive	–	–
Nc1ccncc1N	inactive	inactive	inactive	inactive	inactive	–	–
CCOC(=O)c1cccnc1	inactive	inactive	inactive	inactive	inactive	–	–
CN1CC(=O)NC1=N	inactive	inactive	inactive	inactive	inactive	–	–
CCN(CC)CCc1nc(-c2ccccc2)no1	inactive	inactive	inactive	inactive	inactive	–	–
COC(=O)c1ccccc1C(=O)c1ccc(OCCN2CCCCC2)cc1	inactive	11 µM (active)	inactive	inactive	inactive	–	–
OCC(O)CS (stereo not given)	inactive	inactive	inactive	inactive	inactive	–	–
COc1cc(C(=O)NCCCCCC(=O)O)cc(OC)c1OC	inactive	inactive	inactive	inactive	inactive	–	–
Cc1cc(O)cc(C)c1Cl	inactive	inactive	inactive	inactive	inactive	inactive	inactive
O=C(O)C(S)C(S)C(=O)O (stereo not given)	inactive	inactive	inactive	inactive	inactive	–	7.18 µM (active)
CC(C(=O)O)c1ccc2c(c1)Cc1cccnc1O2 (stereo not given)	inactive	inactive	inactive	inactive	inactive	–	inactive
Cc1cccc(C)c1NC(=O)CC12CCCN1CCC2	inactive	inactive	inactive	inactive	inactive	–	inactive
O=c1[nH]c(=O)n([C@H]2C[C@H](O)[C@@H](CO)O2)cc1I	inactive	inactive	inactive	3.35 µM (active) and 662 nM (active)	2.99 µM (active) and 662 nM (active)	inactive	–
CC(C)c1cc2c(cc1S(=O)(=O)O)[C@@]1(C)CCC[C@@](C)(C(=O)O)[C@@H]1CC2	inactive	inactive	inactive	inactive	inactive	–	–
C/C=C1\[C@H]2C=C(C)C[C@]1(N)c1ccc(=O)[nH]c1C2	inactive	inactive	inactive	inactive	inactive	–	inactive
CCCCCCCCCCC(CO)CCCCCCCC (stereo not given)	inactive	inactive	inactive	inactive	inactive	–	inactive
O=C1C(c2[nH]c3ccccc3c2O)=Nc2ccccc21	inactive	inactive	inactive	inactive	inactive	–	inactive
O=C(OOC(=O)c1ccccc1)c1ccccc1	inactive	inactive	inactive	inactive	inactive	–	inactive
